Key:
Experiment in all cases: SPOT peptide array binding signal intensity (averaged, normalized) (arbitrary units (background-subtracted, floor 0; scale differs between SH3 domains)); higher = stronger binding of the SH3 domain to the peptide
AgAbp1 = molecular target: AgAbp1
Method in brief: (§1)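 E. coli BL21(DE3) was used to express GST-fused SH3 domains from four yeast species, which were then purified on glutathione Sepharose. These were incubated at 10 μg/ml in TBS-based blocking buffer overnight at 4°C on cellulose membranes carrying synthetic 15-mer peptides, in which cysteines were replaced by serines. Binding signal is the replicate average of normalized, background-subtracted spot intensity, in arbitrary units that differ between domains.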

AgBbc1 = molecular target: AgBbc1
Method in brief: as §1

AgBem1-D1 = molecular target: AgBem1-D1
Method in brief: as §1

AgBzz1-D1 = molecular target: AgBzz1-D1
Method in brief: as §1

AgBzz1-D2 = molecular target: AgBzz1-D2
Method in brief: as §1

AgCyk3 = molecular target: AgCyk3
Method in brief: as §1

AgFus1 = molecular target: AgFus1
Method in brief: as §1

AgHof1 = molecular target: AgHof1
Method in brief: as §1

AgHse1 = molecular target: AgHse1
Method in brief: as §1

AgLsb1 = molecular target: AgLsb1
Method in brief: as §1

AgLsb4 = molecular target: AgLsb4
Method in brief: as §1

AgMyo5 = molecular target: AgMyo5
Method in brief: as §1

AgNbp2 = molecular target: AgNbp2
Method in brief: as §1

AgRvs167 = molecular target: AgRvs167
Method in brief: as §1

AgSho1 = molecular target: AgSho1
Method in brief: as §1

AgSla1-D1-D2 = molecular target: AgSla1-D1-D2
Method in brief: as §1

AgSla1-D3 = molecular target: AgSla1-D3
Method in brief: as §1

CaAbp1-D1 = molecular target: CaAbp1-D1
Method in brief: as §1

CaAbp1-D2 = molecular target: CaAbp1-D2
Method in brief: as §1

CaBbc1 = molecular target: CaBbc1
Method in brief: as §1

CaBem1-D1 = molecular target: CaBem1-D1
Method in brief: as §1

CaBzz1-D1 = molecular target: CaBzz1-D1
Method in brief: as §1

CaBzz1-D2 = molecular target: CaBzz1-D2
Method in brief: as §1

CaCyk3 = molecular target: CaCyk3
Method in brief: as §1

CaFus1 = molecular target: CaFus1
Method in brief: as §1

CaHof1 = molecular target: CaHof1
Method in brief: as §1

CaHse1 = molecular target: CaHse1
Method in brief: as §1

CaLsb1 = molecular target: CaLsb1
Method in brief: as §1

CaLsb4 = molecular target: CaLsb4
Method in brief: as §1

CaMyo5 = molecular target: CaMyo5
Method in brief: as §1

CaNbp2 = molecular target: CaNbp2
Method in brief: as §1

CaRvs167 = molecular target: CaRvs167
Method in brief: as §1

CaRvs167-3 = molecular target: CaRvs167-3
Method in brief: as §1

CaSho1 = molecular target: CaSho1
Method in brief: as §1

CaSla1-D1-D2 = molecular target: CaSla1-D1-D2
Method in brief: as §1

CaSla1-D3 = molecular target: CaSla1-D3
Method in brief: as §1

ScAbp1 = molecular target: ScAbp1
Method in brief: as §1

ScBbc1 = molecular target: ScBbc1
Method in brief: as §1

ScBem1-D1 = molecular target: ScBem1-D1
Method in brief: as §1

ScBzz1-D1 = molecular target: ScBzz1-D1
Method in brief: as §1

ScBzz1-D2 = molecular target: ScBzz1-D2
Method in brief: as §1

ScCyk3 = molecular target: ScCyk3
Method in brief: as §1

ScFus1 = molecular target: ScFus1
Method in brief: as §1

ScHof1 = molecular target: ScHof1
Method in brief: as §1

ScHse1 = molecular target: ScHse1
Method in brief: as §1

ScLsb1 = molecular target: ScLsb1
Method in brief: as §1

ScLsb2 = molecular target: ScLsb2
Method in brief: as §1

ScLsb3 = molecular target: ScLsb3
Method in brief: as §1

ScLsb4 = molecular target: ScLsb4
Method in brief: as §1

ScMyo3 = molecular target: ScMyo3
Method in brief: as §1

ScMyo5 = molecular target: ScMyo5
Method in brief: as §1

ScNbp2 = molecular target: ScNbp2
Method in brief: as §1

ScPex13 = molecular target: ScPex13
Method in brief: as §1

ScRvs167 = molecular target: ScRvs167
Method in brief: as §1

ScSho1 = molecular target: ScSho1
Method in brief: as §1

ScSla1-D1-D2 = molecular target: ScSla1-D1-D2
Method in brief: as §1

ScSla1-D3 = molecular target: ScSla1-D3
Method in brief: as §1

SpAbp1-D1 = molecular target: SpAbp1-D1
Method in brief: as §1

SpBbc1 = molecular target: SpBbc1
Method in brief: as §1

SpBzz1-D1 = molecular target: SpBzz1-D1
Method in brief: as §1

SpBzz1-D2 = molecular target: SpBzz1-D2
Method in brief: as §1

SpCyk3 = molecular target: SpCyk3
Method in brief: as §1

SpHof1 = molecular target: SpHof1
Method in brief: as §1

SpHof1-2 = molecular target: SpHof1-2
Method in brief: as §1

SpHof1-3 = molecular target: SpHof1-3
Method in brief: as §1

SpHse1 = molecular target: SpHse1
Method in brief: as §1

SpLsb1 = molecular target: SpLsb1
Method in brief: as §1

SpLsb4 = molecular target: SpLsb4
Method in brief: as §1

SpMyo1 = molecular target: SpMyo1
Method in brief: as §1

SpNbp2 = molecular target: SpNbp2
Method in brief: as §1

SpPex13 = molecular target: SpPex13
Method in brief: as §1

SpRvs167 = molecular target: SpRvs167
Method in brief: as §1

SpSla1-D1-D2 = molecular target: SpSla1-D1-D2
Method in brief: as §1

SpSla1-D3 = molecular target: SpSla1-D3
Method in brief: as §1

With AGKRRLPLVRFKASD the “SPOT peptide array binding signal intensity” value (AgAbp1) was 162, the “SPOT peptide array binding signal intensity” value (AgBbc1) was 109 and the “SPOT peptide array binding signal intensity” value (AgBem1-D1) was 301. The “SPOT peptide array binding signal intensity” value (AgBzz1-D1) was 44, the “SPOT peptide array binding signal intensity” value (AgBzz1-D2) was 40.5 and the “SPOT peptide array binding signal intensity” value (AgCyk3) was 5. The “SPOT peptide array binding signal intensity” value (AgFus1) was 783, the “SPOT peptide array binding signal intensity” value (AgHof1) was 84 and the “SPOT peptide array binding signal intensity” value (AgHse1) was 1070. The “SPOT peptide array binding signal intensity” value (AgLsb1) was 4, the “SPOT peptide array binding signal intensity” value (AgLsb4) was 214 and the “SPOT peptide array binding signal intensity” value (AgMyo5) was 2. The “SPOT peptide array binding signal intensity” value (AgNbp2) was 232, the “SPOT peptide array binding signal intensity” value (AgRvs167) was 6 and the “SPOT peptide array binding signal intensity” value (AgSho1) was 218. For the same binder, the “SPOT peptide array binding signal intensity” value (AgSla1-D1-D2) was 736, the “SPOT peptide array binding signal intensity” value (AgSla1-D3) was 11.8 and the “SPOT peptide array binding signal intensity” value (CaAbp1-D1) was 1220. The “SPOT peptide array binding signal intensity” value (CaAbp1-D2) was 806, the “SPOT peptide array binding signal intensity” value (CaBbc1) was 259 and the “SPOT peptide array binding signal intensity” value (CaBem1-D1) was 80.5. The “SPOT peptide array binding signal intensity” value (CaBzz1-D1) was 125, the “SPOT peptide array binding signal intensity” value (CaBzz1-D2) was 147 and the “SPOT peptide array binding signal intensity” value (CaCyk3) was 69. For the same binder, the “SPOT peptide array binding signal intensity” value (CaFus1) was 2040, the “SPOT peptide array binding signal intensity” value (CaHof1) was 0.75 and the “SPOT peptide array binding signal intensity” value (CaHse1) was 71.5. The “SPOT peptide array binding signal intensity” value (CaLsb1) was 2, the “SPOT peptide array binding signal intensity” value (CaLsb4) was 173 and the “SPOT peptide array binding signal intensity” value (CaMyo5) was 3. For the same binder, the “SPOT peptide array binding signal intensity” value (CaNbp2) was 384, the “SPOT peptide array binding signal intensity” value (CaRvs167) was 51.3 and the “SPOT peptide array binding signal intensity” value (CaRvs167-3) was 226. For the same binder, the “SPOT peptide array binding signal intensity” value (CaSho1) was 613, the “SPOT peptide array binding signal intensity” value (CaSla1-D1-D2) was 162 and the “SPOT peptide array binding signal intensity” value (CaSla1-D3) was 114. For the same binder, the “SPOT peptide array binding signal intensity” value (ScAbp1) was 146, the “SPOT peptide array binding signal intensity” value (ScBbc1) was 30.8 and the “SPOT peptide array binding signal intensity” value (ScBem1-D1) was 68.5. The “SPOT peptide array binding signal intensity” value (ScBzz1-D1) was 24, the “SPOT peptide array binding signal intensity” value (ScBzz1-D2) was 44 and the “SPOT peptide array binding signal intensity” value (ScCyk3) was 71. For the same binder, the “SPOT peptide array binding signal intensity” value (ScFus1) was 584, the “SPOT peptide array binding signal intensity” value (ScHof1) was 5.5 and the “SPOT peptide array binding signal intensity” value (ScHse1) was 2480. For the same binder, the “SPOT peptide array binding signal intensity” value (ScLsb1) was 4.5, the “SPOT peptide array binding signal intensity” value (ScLsb2) was 6.5 and the “SPOT peptide array binding signal intensity” value (ScLsb3) was 478. The “SPOT peptide array binding signal intensity” value (ScLsb4) was 25.5, the “SPOT peptide array binding signal intensity” value (ScMyo3) was 5 and the “SPOT peptide array binding signal intensity” value (ScMyo5) was 3. For the same binder, the “SPOT peptide array binding signal intensity” value (ScNbp2) was 626, the “SPOT peptide array binding signal intensity” value (ScPex13) was 6.75 and the “SPOT peptide array binding signal intensity” value (ScRvs167) was 364. The “SPOT peptide array binding signal intensity” value (ScSho1) was 2030, the “SPOT peptide array binding signal intensity” value (ScSla1-D1-D2) was 1180 and the “SPOT peptide array binding signal intensity” value (ScSla1-D3) was 9.75. For the same binder, the “SPOT peptide array binding signal intensity” value (SpAbp1-D1) was 592, the “SPOT peptide array binding signal intensity” value (SpBbc1) was 5.25 and the “SPOT peptide array binding signal intensity” value (SpBzz1-D1) was 180. The “SPOT peptide array binding signal intensity” value (SpBzz1-D2) was 1, the “SPOT peptide array binding signal intensity” value (SpCyk3) was 67 and the “SPOT peptide array binding signal intensity” value (SpHof1) was 481. The “SPOT peptide array binding signal intensity” value (SpHof1-2) was 99.5, the “SPOT peptide array binding signal intensity” value (SpHof1-3) was 412 and the “SPOT peptide array binding signal intensity” value (SpHse1) was 536. The “SPOT peptide array binding signal intensity” value (SpLsb1) was 17, the “SPOT peptide array binding signal intensity” value (SpLsb4) was 354 and the “SPOT peptide array binding signal intensity” value (SpMyo1) was 3.5. The “SPOT peptide array binding signal intensity” value (SpNbp2) was 1010, the “SPOT peptide array binding signal intensity” value (SpPex13) was 42.5 and the “SPOT peptide array binding signal intensity” value (SpRvs167) was 248. For the same binder, the “SPOT peptide array binding signal intensity” value (SpSla1-D1-D2) was 4 and the “SPOT peptide array binding signal intensity” value (SpSla1-D3) was 17.5.
